Screening results as filed in PubChem BioAssay.
TDP1 cell CPT – DT40-hTDP1 cell growth loss with CPT; chicken DT40 Tdp1-/-;hTDP1 cells + 20 nM CPT, ATP luminescence, 48 h; Potency, µM (highest dose often 46.2 µM), without a hit: top-dose activity change, negative = growth inhibition, most hits filed as inhibitors; 420,000 tested, 12% active; AID 686979; note: nearly all actives have a fitted effect of over 55% in size
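Chicken DT40 Tdp1-/- cells stably complemented with human TDP1 were seeded at 400 cells/well in medium containing 20 nM camptothecin, exposed to pin-transferred compounds, and grown at 37 °C for at least 48 hr. Viability was read as ATP luminescence.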
TDP1 block – blocks human tyrosyl-DNA phosphodiesterase 1 | AID 485290 | recombinant TDP1, AlphaScreen DNA substrate cleavage | 350,000 tested, 0.28% active | Potency, µM (series often up to 130 µM), without a hit: at the top dose activity change, negative = inhibition, actives largely listed as inhibitors; note: nearly all actives have a fitted effect of over 40% in size
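Recombinant human Tdp1 (E. coli-expressed, 1 nM final) preincubated with compounds 15 min at room temperature, then 5'-biotin/3'-phosphotyrosine-FITC DNA substrate (15 nM final) added for 5 min. AlphaScreen beads (10 ug/ml final) added 10 min; cleavage lowers signal.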
DT40 TDP1 no CPT – qHTS for Inhibitors of human tyrosyl-DNA phosphodiesterase 1 (TDP1): qHTS in cells in absence of CPT; DT40 Tdp1-/- hTDP1 cells, no CPT, ATP luminescence, 48 h; 420,000 tested, 15% active; Potency, µM (top dose mostly 46.2 µM), for the others: at the top dose activity change, negative = growth inhibition, usual class: inhibitors; AID 686978, 2013; note: nearly all actives have a fitted effect of over 55% in size
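Chicken DT40 Tdp1-/- cells complemented with human TDP1, screened without camptothecin (DMSO vehicle only), 400 cells/well. Compounds pin-transferred, cells incubated at 37 °C for at least 48 hr. Growth read as ATP-dependent luminescence (CellTiter-Glo, 30 min at RT).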
VDR inhibitor – blocks the human vitamin D receptor; VDR-SRC2-3 peptide fluorescence polarization, 2 h; 400,000 tested, 0.93% active; P11473; Potency, µM, for inactives: max response, negative = inhibition, hits mostly inhibitors; AID 504847
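Fluorescence polarization assay of small-molecule disruption of VDR binding to coregulator peptide SRC2-3. Compounds and controls pin-transferred, then read after 2 h incubation at ambient room temperature.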
PLK1 PBD inh – inhibitors of human PLK1 polo-box domain binding. P53350. Potency, µM, inactives show max response, negative = inhibition, actives largely listed as inhibitors. AID 720504. Plk1 PBD binding of FITC phosphopeptide, fluorescence polarization. 360,000 tested, 2.8% active; note: series mostly up to about 57 µM; nearly all actives have a fitted effect of over 65% in size
GCN5L2 inh – blocks human GCN5L2 histone acetyltransferase | GCN5L2 HAT assay, ThioGlo1 CoA-SH fluorescence | Potency, µM (doses to about 58.9 µM), for inactives: at the highest dose activity change, negative = inhibition, usual class: inhibitors | 390,000 tested, 0.21% active
Target sequence (Q92830 whole entry, looked up): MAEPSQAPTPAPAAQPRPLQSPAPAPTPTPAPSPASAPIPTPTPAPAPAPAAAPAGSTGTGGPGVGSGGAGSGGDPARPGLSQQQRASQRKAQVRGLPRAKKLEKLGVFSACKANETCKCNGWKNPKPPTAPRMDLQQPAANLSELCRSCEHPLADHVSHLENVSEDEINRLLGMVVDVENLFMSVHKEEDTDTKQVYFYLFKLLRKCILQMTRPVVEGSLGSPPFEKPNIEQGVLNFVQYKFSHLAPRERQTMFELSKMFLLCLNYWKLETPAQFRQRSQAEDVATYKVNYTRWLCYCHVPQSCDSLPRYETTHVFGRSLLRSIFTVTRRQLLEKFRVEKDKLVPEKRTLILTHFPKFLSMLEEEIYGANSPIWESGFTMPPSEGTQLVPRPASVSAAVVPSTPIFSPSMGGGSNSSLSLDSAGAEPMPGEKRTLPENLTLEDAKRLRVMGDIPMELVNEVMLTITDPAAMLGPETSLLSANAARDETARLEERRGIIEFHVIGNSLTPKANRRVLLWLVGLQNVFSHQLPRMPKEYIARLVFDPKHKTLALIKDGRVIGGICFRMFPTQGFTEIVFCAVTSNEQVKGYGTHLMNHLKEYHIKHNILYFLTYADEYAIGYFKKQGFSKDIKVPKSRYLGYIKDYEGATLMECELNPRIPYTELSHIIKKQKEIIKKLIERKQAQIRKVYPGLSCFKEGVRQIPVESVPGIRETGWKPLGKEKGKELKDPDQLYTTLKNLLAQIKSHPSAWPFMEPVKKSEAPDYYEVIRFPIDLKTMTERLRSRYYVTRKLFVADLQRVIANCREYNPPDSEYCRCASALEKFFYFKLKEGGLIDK
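Compounds, pin-transferred from DMSO stocks, meet 20nM GCN5L2 for 15 min before the reaction begins with H3(1-25) peptide (75uM) and acetyl-CoA (70uM). Thiol-reactive ThioGlo1 reports CoA release over 20 min at room temperature.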
The depositor's hits bear a star; ? = inconclusive; . = no result given; [ ] = dose if it differs, or a comment. Only some compounds are listed: those with a hit (about 18% of all), similar ones and a draw of the others. Calls come from the whole dose curve; as a rule, active = well fitted curve in the direction sought with a large enough effect; inconclusive = small, poorly fitted or top-dose-only effect, or another doubt; inactive = no such curve, though single readings can be large; an effect the other way counts as inactive or inconclusive. % is set by controls: 0 for no effect and ±100 for the full control effect; potency is the fitted concentration of half-maximal effect.

SMILES	TDP1 cell CPT	TDP1 block	DT40 TDP1 no CPT	VDR inhibitor	PLK1 PBD inh	GCN5L2 inh
CCc1nc2ccc(C(=O)NCc3ccc(OC)cc3)cn2c1N(C)CCC(C)C	?	.	23µM*	.	6%	.
CCOC(=O)c1cc(-c2ccccc2)n(CCC(=O)N2CCN(c3ccccn3)CC2)c1C	15µM*	5%	21µM*	13%	-20%	-5%
COc1cccc(-c2ccc3ncnc(N4CCNCC4)c3c2)c1	?	.	-29%	?	.	-9%
COc1ccc(NC(=O)CSc2nc3ccccc3n2CC(=O)N(C)C2CCCCC2)cc1	?	1%	?	15%	.	-6%
COCCCNc1c2c3c(cccc3[nH]c1=O)C(=O)c1ccccc1-2	15µM*	4%	16µM*	-9%	0.38µM*	?
CCCOc1ccc(-c2nn(-c3ccccc3)cc2C2NC(=O)NC(C)=C2C(=O)OC)cc1C (centres undefined)	?	.	?	6%	.	-7%
CCc1nc(SCC(=O)Nc2ccccc2Cl)n[nH]1	23%	.	-18%	9%	-4%	-5%
Cc1nn(-c2ccccc2)cc1/C=N/NC(N)=S	18µM*	-1%	?	0%	-15%	2%
O=C(Nc1ccccc1O)c1ccc(NC(=O)C2CC2)cc1	12µM*	1%	12µM*	17%	-1%	?
CSc1ccccc1C(=O)C1CCCN(C(=O)c2cccc(Cn3cccn3)c2)C1 (centres undefined)	?	.	?	.	-27%	.
C[C@H](NC(=O)CNC(=O)[C@@H](NC(=O)[C@H](Cc1ccccc1)NC(=O)CNC(=O)CNC(=O)[C@@H](N)Cc1ccccc1)[C@@H](C)O)C(=O)N[C@@H](CCCN=C(N)N)C(=O)N[C@@H](CCCCN)C(=O)N[C@@H](CO)C(=O)N[C@@H](C)C(=O)N[C@@H](CCCN=C(N)N)C(=O)N[C@@H](CCCCN)C(N)=O	.	8%	.	-4%	.	-8%
CCOc1ccc(CCNC(=O)c2cccc(S(=O)(=O)N3CC(C)OC(C)C3)c2)cc1OCC (centres undefined)	?	2%	9.2µM*	-16%	-3%	-1%
CCOC(=O)c1[nH]c(=S)n(-c2ccccc2)c1C(=O)OCC	12%	.	2%	.	-5%	.
NC1(C(=O)O)CSSC1	-118%	.	7.3µM*	-18%	-8%	.
COc1ccc(NC(=O)C(C)n2c(C)c3cnn(-c4ccccc4)c(=O)c3c2C)cc1Cl (centres undefined)	23µM*	5%	18µM*	-6%	.	-2%
Cn1c(=O)c2[nH]c(N3CCN(c4ccccn4)CC3)nc2n(C)c1=O	.	0%	.	.	.	-12%
COc1ccc(N2CCN(C(CNC(=O)C(=O)NCc3ccc(C)cc3)c3cccnc3)CC2)cc1 (centres undefined)	8.2µM*	1%	7.3µM*	5%	.	-1%
COc1ccc(C2=CSC3=C(C(=O)c4cccc(S(=O)(=O)N(C)C)c4)CCN23)cc1	23µM*	2%	16µM*	-5%	-12%	5%[0.501 µM]
CC1=N/C(=C\c2ccc([N+](=O)[O-])cc2)C(=O)N1c1ccc(F)cc1F	?	.	18µM*	-5%	-6%	-1%
Cc1cc(C)c2c(=O)[nH][nH]c2n1	?	.	-27%	-5%	1%	.
CC(C)CN1CCN(Cc2c[nH]c3ccccc23)CC1CCO (centres undefined)	8.2µM*	.	?	7%	0%	-8%
CCCCn1c(N)c(N(CC(C)C)C(=O)CCCSc2nncs2)c(=O)[nH]c1=O	-17%	1%	-10%	-8%	-1%	-3%
Cc1ccccc1C(=O)NCC(c1cccnc1)N1CCc2ccccc21 (centres undefined)	?	3%	18µM*	6%	.	-7%
O=C1C(Cc2ccccc2)Nc2ncnc(N3CCc4ccccc4C3)c2N1Cc1ccccc1 (centres undefined)	?	3%	16µM*	-17%	42µM*	-6%
CCCn1c(=O)n(C)c(=O)c2c(SCc3cc(C(C)=O)ccc3OCC)nc(C3CC3)nc21	21µM*	.	26µM*	8%	-4%	.
SMILES	TDP1 cell CPT	TDP1 block	DT40 TDP1 no CPT	VDR inhibitor	PLK1 PBD inh	GCN5L2 inh
CSc1nc(Cl)c(Cc2ccc(OC(C)C)cc2)c(N(C)C)n1	?	-3%	16µM*	-5%	4%	-4%
CC(=O)c1cccc(NC(=O)C2CCCN(S(=O)(=O)c3cccc4cccnc34)C2)c1 (centres undefined)	21µM*	-3%	?	-9%	-28%	-7%
CCOCCCN(C(=O)c1snc(C(N)=O)c1N)C(C(=O)NC1CCCC1)c1ccc(OC)cc1 (centres undefined)	-2%	2%[0.0935 µM]	?	-5%	-2%	-6%
CC1=C(C(=O)N(C)C)CC(CC(=O)NC(c2ccccc2)c2ccccc2)C(=O)N1CCC1=CCCCC1 (centres undefined)	?	.	21µM*	.	3%	.
CN(C(=O)c1c2c(nc3ccccc13)C(=O)N(C1CCCCC1)C2)c1ccc(F)cc1	-12%	7%	-6%	5%	.	-11%
COc1ccc(NS(=O)(=O)c2ccc(C(=O)N3CCCCCC3)cc2)cc1	10µM*	0%	8.2µM*	-1%	-2%	0%
CC/C(=N/NC(=O)c1ccc2c(c1)OCO2)c1ccccc1O	6.5µM*	.	3.7µM*	13%	-4%	.
CC1CCC(NC(=O)CCCn2sc3ccccc3c2=O)CC1 (centres undefined)	?	0%	?	?	27µM*	-2%
COc1cccc(CNc2ccc3[nH]c(=O)[nH]c3c2)c1OCc1ccc(F)cc1	-5%	.	?	3%	-9%	-8%
O=[N+]([O-])c1cc(CN2CCCC2)c2cccnc2c1O	3%	3.5µM*	?	14%	-22%	-26%
COc1ccc(C(CNC(=O)c2oc3ccc(F)cc3c2C)N2CCCCC2)cc1 (centres undefined)	?	1%	?	-15%	5%	-3%
COc1ccc(C)cc1NC(=O)C(=O)NNC(=O)COc1ccc(Cl)cc1	?	5%	23µM*	-20%	-6%	-10%
COc1ccccc1NS(=O)(=O)c1cc(NC(=O)COc2ccccc2)ccc1N1CCOCC1	?	2%	?	-17%	-6%	0%
Cc1ccc(Cl)cc1NC(=O)C(C)n1nc(-c2ccccc2)ccc1=O (centres undefined)	?	-2%	-20%	-13%	.	-8%
